Assay outcomes (PubChem BioAssay)
Gal4-VP16 FLuc: counter-screen for ROR gamma inhibitors: Gal4-VP16 reporter | Drosophila S2 Gal4-VP16 UAS-luciferase, luminescence, 20 h | Potency, µM (highest dose often 53.6 µM), for inactives: at the top dose activity, negative = inhibition, most hits filed as inhibitors | 3.5% of 310,000 active | AID 2546;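 further: Gal4-VP16 expression switched on by copper sulfate through the metallothionein promoter; nearly all actives have a fitted effect of over 50% in size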
TDP1 cell noCPT: qHTS for Inhibitors of human tyrosyl-DNA phosphodiesterase 1 (TDP1): qHTS in cells in absence of CPT; DT40 Tdp1-/- hTDP1 cells, no CPT, ATP luminescence, 48 h; 15% of 420,000 active; Potency, µM (titrated, usually from 46.2 µM), for inactives: at the top dose activity change, negative = growth inhibition, hits mostly inhibitors; further: nearly all actives have a fitted effect of over 55% in size
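DT40 Tdp1-/-;hTDP1 cells, no CPT (DMSO vehicle only), 400 cells/well; compounds pin-transferred; ≥48 hr, 37 °C; CellTiter-Glo 30 min RT dark, luminescence read.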
DT40 TDP1 CPT: DT40-hTDP1 cell growth loss with CPT; 12% of 420,000 active; AID 686979; chicken DT40 Tdp1-/-;hTDP1 cells + 20 nM CPT, ATP luminescence, 48 h; Potency, µM (titrated, usually from 46.2 µM), for inactives: at the top dose activity change, negative = growth inhibition, most hits filed as inhibitors; further: nearly all actives have a fitted effect of over 55% in size
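Cell growth measured by CellTiter-Glo luminescence after a minimum 48 h, 37 C compound exposure with 20 nM CPT in Tdp1-knockout DT40 cells stably expressing hTDP1, seeded 400/well; qHTS titration format.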
TDP1 inh: inhibitors of human tyrosyl-DNA phosphodiesterase TDP1 | Q9NUW8 | recombinant TDP1, AlphaScreen DNA substrate cleavage | Potency, µM (doses to about 130 µM), for the others: at the top dose activity change, negative = inhibition, actives largely listed as inhibitors | 0.28% of 350,000 active; further: nearly all actives have a fitted effect of over 40% in size
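Compounds were preincubated with Tdp1 (1 nM final) for 15 min at room temperature before substrate (15 nM final) started a 5 min reaction; beads (10 ug/ml final) were then added for 10 min before AlphaScreen detection.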
RORg inh: inhibitors of mouse ROR gamma transcriptional activity; Drosophila S2 Gal4-RORgamma UAS-luciferase reporter, 20 h; P51450; 5.4% of 310,000 active; Potency, µM (doses to about 53.6 µM), for the others: at the highest dose activity change, negative = inhibition, actives largely listed as inhibitors; further: nearly all actives have a fitted effect of over 60% in size
Target sequence (P51450 whole entry, looked up, the tested form may be a part): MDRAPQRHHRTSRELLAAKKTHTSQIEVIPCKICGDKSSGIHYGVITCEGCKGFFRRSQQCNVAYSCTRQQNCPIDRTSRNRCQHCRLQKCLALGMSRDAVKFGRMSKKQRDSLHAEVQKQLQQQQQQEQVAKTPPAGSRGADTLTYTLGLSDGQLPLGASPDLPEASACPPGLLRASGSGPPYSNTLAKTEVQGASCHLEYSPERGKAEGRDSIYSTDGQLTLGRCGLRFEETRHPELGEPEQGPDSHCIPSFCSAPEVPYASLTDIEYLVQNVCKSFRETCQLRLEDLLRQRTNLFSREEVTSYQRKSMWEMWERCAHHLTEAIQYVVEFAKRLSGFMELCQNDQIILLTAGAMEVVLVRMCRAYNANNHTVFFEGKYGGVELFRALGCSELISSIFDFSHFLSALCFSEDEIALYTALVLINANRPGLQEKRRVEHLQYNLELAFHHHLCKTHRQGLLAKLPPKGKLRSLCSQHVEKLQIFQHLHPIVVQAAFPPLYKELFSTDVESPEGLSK
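Luminescence from a UAS-regulated Photinus luciferase reporter in stably transfected Drosophila Schneider cells is measured; decreased signal marks ROR gamma inhibition. Fusion expression is induced by 700 uM copper sulfate for 20 hr.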
An asterisk follows results filed as active; ? = inconclusive; · = not tested or not shown; ! = not active in a repeat; [ ] = dose if it differs, or a comment. An excerpt weighted towards active compounds, which were near 19% of everything screened. The call rests on the fitted dose curve; in most records, active means well fitted curve in the direction sought with a large enough effect; inconclusive means small, poorly fitted or top-dose-only effect, or another doubt; inactive means no such curve, though single readings can be large; an effect the other way counts as inactive or inconclusive. On the % scale 0 is the no-effect control and ±100 the full control effect; potency means the concentration at half of the fitted maximal effect.

SMILES	Gal4-VP16 FLuc	TDP1 cell noCPT	DT40 TDP1 CPT	TDP1 inh	RORg inh
Oc1cccc2c(NC(=S)Nc3ccc(SC(F)F)cc3)cccc12	7.9µM*	?	?	-7%	6.3µM*
CC(O)(c1ccc(Cl)cc1)c1ccc(Cl)cc1	?	·	·	11%	-5%
CCOC(=O)N1CCc2c(sc3c2c(=O)n(-c2ccccc2C(F)(F)F)c(=O)n3Cc2ccccc2C)C1	·	?	18µM*	1%	·
COc1cc(OC)c(-c2nn3c(-c4n[nH]c5c4CCC5)nnc3s2)cc1OC	·	11µM*!	?	1%	·
CCCCCCCCCCOC(=O)Cn1c(COc2cccc(C)c2)[n+](C)c2ccccc21	11µM*	4.6µM*	7.3µM*	·	-85%
COc1ccc(N2CC(O)(c3ccc(OC(F)F)cc3)[N+]3=C2CCCC3)cc1 (stereo not drawn)	-11%	?	16µM*	4%	7%
Cc1c(C(=O)Nc2ccccc2Cl)sc2ncnc(N(C)C3CCCCC3)c12	·	-10%	-11%	-4%	·
CCOCCCNCc1cc(Cl)ccc1OCC	4%	-18%	?	8%	-14%
COc1ccc(C(=O)n2cnnc2N)cc1	4%	0%	6%	5%	-28%
COc1ccc(C(CC(=O)O)N2Cc3ccccc3C2=O)cc1OC (stereo not drawn)	-1%	11%	3%	·	-1%
COc1ccc(/C=C(/C(=O)NCc2ccccc2)c2ccccc2)cc1	-13%	21µM*	?	-5%	-1%
CCc1cccc(C)c1NC(=O)CSc1nnc(CCCOc2ccc(Cl)cc2Cl)n1C	-12%	15µM*	23µM*	0%	?
CCc1nnc(NC(=O)CCN(c2cc(C)cc(C)c2)S(=O)(=O)c2ccc(Cl)cc2)s1	-12%	18µM*	?	0%	?
CCn1cc(C(=O)N(C)c2ccc(OC)cc2)c2cc(OC)c(OC)cc2c1=O	5%	-1%	-1%	·	13%
O=C(Nc1ccccc1F)c1ccc(-c2ccccc2)s1	·	-22%	-16%	-10%	·
COc1ccccc1-n1ccnc1SCC(=O)NC1CCCC1	3%	-1%	8%	-12%	-6%
Cc1cc(C(=O)O/N=C(\N)c2ccc(C(C)(C)C)cc2)no1	24%	-18%	-15%	-3%	12%
O=C(Nc1nccs1)c1cn(-c2ccccc2)nc1-c1ccncc1	0%	-23%	-10%	79µM*	-33%
Cc1ccc([N+](=O)[O-])cc1NC(=S)NC(=O)c1c(Cl)cnn1C	·	9%	-3%	1%	·
Cc1oc(-c2ccc(Cl)cc2)nc1CN1CCCC(C(=O)N2CCOCC2)C1 (stereo not drawn)	-8%	?	?	7%	-7%
Cc1n[nH]c(=S)n1/N=C/c1c(O)ccc2ccccc12	?	-10%	-4%	·	?
Cc1cc(C)cc(C(=O)Nc2cccc(-c3nc4ncccc4o3)c2C)c1	·	-15%	1%	2%	·
NC(=O)c1ncn([C@@H]2O[C@H](CO)[C@@H](O)[C@H]2O)c1O	-2%	-17%	1%	7%[56.1 µM]	-1%
CC(O)CNc1nc2c(c(=O)n(Cc3ccc(Cl)c(Cl)c3)c(=O)n2C)n1C (stereo not drawn)	-18%	?	?	8%	20%
Cc1ccsc1CN1CCC(C(=O)NCc2ccccc2Cl)CC1	-8%	2%	?	8%	0%
SMILES	Gal4-VP16 FLuc	TDP1 cell noCPT	DT40 TDP1 CPT	TDP1 inh	RORg inh
CCOc1ccc(-n2c(SCc3ccc(C(=O)OC)o3)nc3c([nH]c4ccccc43)c2=O)cc1	·	?	23µM*	1%	·
Cc1ccc(S(=O)(=O)Nc2ccc(Br)cc2/C=N/n2cnnc2)cc1	?	29µM*	?	0%	22%
CN1CCC(CNC(=O)Nc2ccccc2)(c2ccccc2)CC1	-1%	-1%	-12%	·	13%
CC1(C(=O)NS(=O)(=O)C2CC2)CCCN(C(=O)COCc2ccccc2)C1 (stereo not drawn)	·	2.3µM*	6.5µM*	·	·
CCn1c(=O)cc(SCC(=O)N2CCCCC2)c2ccccc21	-3%	?	-24%	3%	-16%
Cc1cccc(-n2nnnc2S(C)(=O)=O)c1	·	0.73µM*	1.2µM*	5%	·
COCC(C)n1c(SCc2cc(C(=O)OC)c(C)o2)nc2ccccc2c1=O (stereo not drawn)	-6%	5.8µM*	4.1µM*	2%	1%
C[C@@H]1CN([C@H](C)CO)C(=O)c2cc(NC(=O)Nc3ccc(F)cc3)ccc2O[C@@H](C)CCCCO[C@H]1CN(C)S(=O)(=O)c1cccs1	·	26µM*	?	·	·
CCc1nc(Nc2ccc3c(c2)OCO3)c2oc3ccccc3c2n1	-4%	12µM*	21µM*	3%	-1%
N[C@@H](C(=O)O)[C@H](CC(=O)O)c1ccc(Cl)cc1	6%	-4%	14%	6%	-11%
CCCCNc1ccc(-c2nc(-c3ccccn3)no2)cc1[N+](=O)[O-]	·	-10%	-11%	0%	·
Cc1cc(=O)oc2cc(OCC3CC(c4ccc(Cl)cc4)=NO3)ccc12 (stereo not drawn)	4%	?	28µM*	-14%	-9%
CCOC(=O)c1ccc(Nc2nc(-c3cccnc3)nc3ccccc23)cc1	?	9.2µM*	16µM*	-2%	-34%
CCOc1ccc(NC(=S)Nc2ccccc2C2(C)CC2)cc1	?	8.2µM*	?	0%	7.9µM*
Cn1c(=O)[nH]c(=O)c2c1nc(SCCC(=O)O)n2Cc1cccc(Br)c1	0%	-6%	1%	3%	-34%
COc1ccc(NC(=O)CSc2ccc(-c3ccco3)nn2)cc1OC	8%	10µM*	16µM*	4%	20%
CCc1nc2ccc(C(=O)N(CC)CCN(C)C)cn2c1N(C)Cc1ccc(OC)cc1	·	-18%	-17%	·	·
O=C(Nc1cc(Cl)ccc1N1CCOCC1)c1ccc2c(c1)OCO2	·	?	-4%	·	·
Cc1ccccc1N1CCN(c2ncnc3c2cnn3Cc2ccc(Cl)cc2)CC1	-1%	13µM*	13µM*	1%	23%
C/C=C(/C)C(=O)Nc1cccc(C2=NOC3(C2)C[C@@H](C(N)=O)N(C(=O)c2ccc(OC)cc2)C3)c1 (stereo partly drawn)	?	-3%	3%	2%	-29%
CCOc1ccc2oc(C(=O)NNC(=O)c3ccccc3O)c(C)c2c1	·	26µM*	?	·	·
